Assay results taken from PubChem BioAssay (NCI).
Compounds without any hit were thinned out: in the full panel of roughly 83,000, 20% have a hit.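 Treatment: one concentration, 48 hours, 96-well format. Scoring: percent growth, with anything below 10 considered active.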 Activity calls are given as the source filed them.

What was measured:
Experiment in all cases: NCI-60 one-dose screen, 48 h (100 = growth as untreated, 0 = no growth, -100 = all killed)
Settings in all cases: 10 µM unless noted
[1] = system: SR leukemia
[2] = system: RPMI-8226 leukemia
[3] = system: OVCAR-8 ovarian
[4] = system: OVCAR-5 ovarian
[5] = system: OVCAR-4 ovarian
[6] = system: SK-OV-3 ovarian
[7] = system: IGROV1 ovarian
[8] = system: OVCAR-3 ovarian
[9] = system: HS 578T breast
[10] = system: NCI/ADR-RES ovarian

Measured: growth

CCCCOc1ccc(/C=N/Nc2cc(C)nc3ccc(Br)cc23)cc1
inactive: [4] 100% | [5] 44% | [6] 91.5% | [7] 10% | [9] 86.8% | [10] 83.8%
active: [1] -9.77% | [2] -15.9% | [3] -50.1% | [8] -53%

COc1ccc(Cc2cnc(NC(=O)c3ccc4c(c3)OCCO4)s2)cc1
inactive: [2] 15.8% | [3] 16.9% | [4] 26.1% | [5] 41.2% | [6] 33.4% | [7] 20.2% | [9] 31.7%
active: [1] 3.32% | [8] 6.58% | [10] -1.17%

O=C(NNc1nc2c(F)cccc2n2cccc12)c1cnccn1
active: [1] 7.37% | [10] 3.12%
inactive: [2] 10.6% | [3] 21.1% | [4] 39% | [5] 28.1% | [6] 28.4% | [7] 21.1% | [8] 23.2% | [9] 77.3%

CNC(=O)c1cccc(Cn2nc(C)c(NC(=O)c3ccc(COc4ccc(C(F)(F)F)cc4C)cc3)c2C)n1
inactive: [1] 22% | [2] 32.7% | [3] 35.8% | [4] 104% | [5] 37.8% | [6] 74% | [7] 65.1% | [8] 35.1% | [9] 87.7% | [10] 33.4%

COc1cc2nc(-c3ccc(C(F)(F)F)cc3)cc(OCCCN3CCOCC3)c2cc1OC
inactive: [1] 16.5% | [2] 10.8% | [3] 41.6% | [4] 45.8% | [5] 52.8% | [6] 70.3% | [7] 36.4% | [8] 61.6% | [9] 54.7% | [10] 40.4%

O=C1c2ccc3c4c(ccc(c24)C(=O)N1CCCNCc1ccccc1Cl)C(=O)N(CCCNCc1ccccc1Cl)C3=O
inactive: [6] 28.3%
active: [1] -34.4% | [2] -28.9% | [3] -38.3% | [4] -39.2% | [5] -96.6% | [7] -34.1% | [8] -64.4% | [9] -22.9% | [10] -12.3%

O=C(c1nc2ccccc2[nH]1)C1C(c2ccc(Cl)cc2)C2CC3CCCC[C@H]3N2[C@@]12C(=O)Nc1cc(Cl)ccc12 (stereo not given in full)
inactive: [1] 39% | [2] 16.8% | [3] 61.3% | [4] 56% | [5] 24.4% | [6] 71.4% | [7] 32% | [8] 35% | [9] 73.2% | [10] 50.5%

O=S(=O)(NCCNc1nccc(-c2c(-c3cccc(O)c3)nc3occn23)n1)c1ccc(C(F)(F)F)cc1
inactive: [1] 110% | [2] 105% | [3] 102% | [4] 138% | [5] 118% | [6] 95.8% | [7] 73.8% | [8] 113% | [9] 100% | [10] 105%

C#CCNC(=O)[C@]1(C)CC[C@]2(C)CC[C@@H]3C(=CC[C@H]4[C@@]3(C)CC[C@H]3C(C)(C)C(=O)CC[C@]43C)[C@@H]2C1
inactive: [1] 55.9% | [2] 69.1% | [3] 96.8% | [4] 102% | [5] 91.4% | [6] 92.1% | [7] 60.1% | [8] 95.7% | [9] 126% | [10] 94.2%

COC(=O)/C=C1\S/C(=N\NC(=O)c2cc3ccc2/C=C\c2ccc(cc2)/C=C\3)N(c2ccccc2)C1=O
inactive: [3] 40.7% | [4] 48.2% | [5] 29.4% | [6] 135% | [9] 77.9% | [10] 31.4%
active: [1] -15.6% | [2] -20.9% | [7] 5.97% | [8] -6.25%

CCCCCOc1ccc(/C=N/Nc2cc(C)nc3ccc(Cl)cc23)cc1
inactive: [4] 93.7% | [6] 90.4% | [9] 51.3% | [10] 53.5%
active: [1] -21.9% | [2] -23.1% | [3] -43.1% | [5] -14.1% | [7] -76.8% | [8] -79.4%

COc1cc2c(c(OC)c1OC)-c1ccc(NNC(=S)N(Cc3cccc(C[N+](Cc4cccc(CNC56CC7CC(CC(C7)C5)C6)c4)(Cc4cccc(CNC56CC7CC(CC(C7)C5)C6)c4)Cc4cccc(CN(C(=S)NNc5ccc6c(cc5=O)[C@@H](NC(C)=O)CCc5cc(OC)c(OC)c(OC)c5-6)C56CC7CC(CC(C7)C5)C6)c4)c3)C34CC5CC(CC(C5)C3)C4)c(=O)cc1[C@@H](NC(C)=O)CC2 (stereo not given in full)
active: [1] -49.9% | [2] -46.6% | [9] 7.62%
inactive: [3] 16.1% | [4] 37% | [5] 29.3% | [6] 37% | [7] 10.6% | [8] 20.7% | [10] 76.3%

C#CCNC(=O)[C@H](Cc1ccccc1)NC(=O)[C@]12CC[C@@H](C(=C)C)[C@@H]1[C@H]1CC[C@@H]3[C@@]4(C)CCC(=O)C(C)(C)[C@@H]4CC[C@@]3(C)[C@]1(C)CC2
inactive: [1] 42% | [2] 38% | [3] 86.8% | [4] 87.1% | [5] 81.6% | [6] 84.7% | [7] 89.1% | [8] 62.9% | [9] 85.1% | [10] 79.8%

O=S(=O)(NCCCNc1nccc(-c2c(-c3cccc(F)c3)nc3sccn23)n1)c1cccc(F)c1
inactive: [1] 64.9% | [2] 28% | [3] 18.4% | [4] 110% | [5] 26.8% | [6] 66% | [7] 18.9% | [8] 50.7% | [9] 63.7% | [10] 17.6%

COc1ccc(OC)c(-c2cc(-c3ccc(Cl)cc3)c3c(N)c(C(=O)c4ccc(Cl)cc4)sc3n2)c1
inactive: [1] 101% | [2] 94.2% | [3] 104% | [4] 96.4% | [5] 93.1% | [6] 89.8% | [7] 92.1% | [8] 103% | [9] 115% | [10] 103%

COc1cc(/C=C\C(=O)O)ccc1OCc1ccccc1
inactive: [1] 97.7% | [2] 90.2% | [3] 93.7% | [4] 110% | [5] 108% | [6] 102% | [7] 103% | [8] 104% | [9] 101% | [10] 101%

CCN(CC)c1ccc(/C=N/NC(=O)CSc2nc3ccccc3c(=O)n2CCc2ccc(S(N)(=O)=O)cc2)c(O)c1
inactive: [1] 13.8% | [4] 47.7% | [5] 19.7% | [6] 41.1% | [7] 13.7% | [9] 46.3% | [10] 82.6%
active: [2] -31.5% | [3] 8.51% | [8] 1.89%

COC(=O)C1=C(C(=O)ON)[C@@H]2C=C[C@@]1([C@@H](Cc1ccccc1)Nc1ccccc1)O2
active: [1] 8.17% | [8] -79.1%
inactive: [2] 21.7% | [3] 92.8% | [4] 89% | [5] 79.9% | [6] 107% | [7] 85.6% | [9] 109% | [10] 89.8%

COc1ccc(C(=O)C2C(C#N)C(C#N)C3C=Cc4ccccc4N32)cc1 (stereo not given)
active: [8] -11.9% | [10] -7.8%
inactive: [1] 21.3% | [2] 29.9% | [3] 27.6% | [4] 31.4% | [5] 46.4% | [6] 55.2% | [7] 23.2% | [9] 14.4%

COc1cc(/C=C/c2cc(O)c(C(C)=O)c(O)c2)cc2c1O[C@]1(C)CC[C@@H](O)C(C)(C)[C@H]1C2
active: [2] -7.38%
inactive: [1] 29.9% | [3] 67.7% | [4] 89.8% | [5] 90.8% | [6] 66.1% | [7] 60.3% | [8] 61.4% | [9] 25.4% | [10] 74.2%

CCCCCN1C=C/C(=C\C(=O)n2ccc3ccccc32)c2ccccc21
inactive: [1] 82.8% | [2] 73.7% | [3] 93.6% | [4] 93.7% | [5] 71.6% | [6] 78.5% | [7] 65.5% | [8] 86.4% | [9] 92.2% | [10] 94.3%

COC(=O)/C=C1\S/C(=N\NC(=O)c2cc3ccc2/C=C\c2ccc(cc2)/C=C\3)N(Cc2ccccc2)C1=O
inactive: [3] 71.6% | [4] 65.3% | [5] 44.6% | [6] 133% | [7] 42.3% | [8] 20.3% | [9] 87.4% | [10] 70.4%
active: [1] -14.7% | [2] -47%

Cc1ccc(NC(C(=O)c2ccccc2)c2ccccc2)cc1 (stereo not given)
inactive: [1] 69% | [2] 25.6% | [3] 45.9% | [4] 78.4% | [5] 49.5% | [6] 95.5% | [7] 57.6% | [8] 29.4% | [9] 32.7% | [10] 92.8%

O=C(Nc1ccccc1C(=O)N/N=C(\c1ccccc1)c1ccccn1)c1ccc(F)cc1
inactive: [1] 14.4% | [2] 29.1% | [3] 17.1% | [4] 41.7% | [7] 22.8% | [8] 18.1% | [9] 59.9%
active: [5] -5.03% | [6] 2.2% | [10] 9.79%

O=S(=O)(NCCNc1nccc(-c2c(-c3cccc(O)c3)nc3occn23)n1)c1ccccc1
inactive: [1] 75.7% | [2] 92.8% | [3] 79.8% | [4] 117% | [5] 123% | [6] 97.2% | [7] 47.8% | [8] 97.9% | [9] 91.8% | [10] 112%

O=C(O)c1ccc(-c2nn(-c3ccc(C(F)(F)F)cc3)cc2CNc2ccc(Oc3ccccc3)cc2)cc1
inactive: [1] 60.7% | [2] 46.5% | [3] 69% | [4] 103% | [5] 90.3% | [6] 135% | [7] 89% | [8] 92.5% | [9] 95.7% | [10] 81.9%
